Among all 260,000 compounds or so, about 2,200 (0.85%) were called active. Shown is part of a subset that was picked to be rich in actives. A number with no mark means an inactive call.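 The calls were made as follows: active = compounds whose cAMP rise, as percent of the full-agonist control response, exceeds 60; inactive = the rest.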
molecular target: Prostaglandin E2 receptor EP2 subtype (Homo sapiens) (UniProt P43116); experiment: EP2 receptor modulators, cAMP readout, primary screen, cell-based, HTRF cAMP, PGE2 stimulation (AID 940); conditions: EP2-expressing cells, cAMP HTRF FRET, PGE2 co-stimulation; at 25 µM; hits give high values;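 also: rat C6 glioma line stably carrying human EP2 under a CMV promoter; the protocol text gives 20 µM as final concentration; 100% = response of wells given 1 µM PGE2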
Sequence (P43116 whole entry, looked up): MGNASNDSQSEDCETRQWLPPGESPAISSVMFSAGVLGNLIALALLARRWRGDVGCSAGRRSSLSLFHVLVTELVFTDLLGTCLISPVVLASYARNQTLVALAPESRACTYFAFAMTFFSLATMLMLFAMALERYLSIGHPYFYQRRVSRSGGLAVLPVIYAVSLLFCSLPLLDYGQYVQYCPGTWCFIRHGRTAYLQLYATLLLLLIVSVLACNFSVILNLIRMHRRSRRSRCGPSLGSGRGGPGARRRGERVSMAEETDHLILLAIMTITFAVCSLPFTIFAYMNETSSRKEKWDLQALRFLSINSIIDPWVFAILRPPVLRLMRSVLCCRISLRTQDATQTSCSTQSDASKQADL

SMILES	induction
CC1CCCC(C)N1C(=O)[C@H]1C[C@@H](c2cccs2)NS(=O)(=O)N1C (stereo partly drawn)	-34.9%
C=CCNC(=O)CSc1nc(-c2ccc(OC)cc2)cc(C(F)(F)F)n1	-95.2%
CCOc1ccc(/C=N/NC(N)=S)cc1	-0.15%
COC(=O)CSc1nc(C2CC2)nc2ccccc12	4.21%
CCOC(=O)N1CCN(CC(=O)Nc2cc(C)nn2-c2nc3ccccc3s2)CC1	32.4%
CNC(=S)N(Cc1ccccc1)Cc1cc2cccc(C)c2[nH]c1=O	-48.1%
CC1(C)CCCC2(C)C3C1[C@@H](O)C2(C)C[C@H]3O (stereo partly drawn)	15.3%
O=C(NCCc1ccco1)c1nn(Cc2ccccc2)c(=O)c2ccccc12	44.9%
Cc1ccc2c(c1)C(=O)CC1(CCN(C(=O)N3CCOCC3)CC1)O2	-15.2%
CS(=O)(=O)N1CCc2cc(C(=O)N3C4CCC3CC(c3ccc(F)cc3)C4)ccc21 (stereo not drawn)	-36.1%
COC(=O)CSc1nc2ccccc2c(=O)n1Cc1ccccc1	47.6%
CCC(C)(C)n1nnnc1CN(Cc1ccc(F)cc1)Cc1cc2cc(C)cc(C)c2[nH]c1=O	29.1%
O=c1oc2ccccc2n1CCCOc1cccc2ccccc12	74.5% (active)
COc1cccc(CN(Cc2ccco2)Cc2cncn2C)c1	-1.11%
C#CCN(N(C)c1ncc(C(F)(F)F)cc1Cl)S(=O)(=O)c1ccc2ccccc2c1	61.4% (active)
Cc1sc2ncnc(Sc3nc4ccccc4s3)c2c1C	17.8%
CC(C)NC(=S)NN=C1CCCCCCCCCCC1	68.3% (active)

SMILES	induction
Cc1n[nH]c(=S)n1/N=C/c1ccc(Br)o1	-3.02%
CCCc1nc(SCC(=O)N2CCCC2)c2c(C)c(C)sc2n1	1.9%
COc1ccc(C2CC(c3cccs3)=Nc3ccccc3S2)cc1OC (stereo not drawn)	61.9% (active)
CCC(C)OC(=O)C(C)n1cnc2sc(C(=O)Nc3ccccc3OC)c(C)c2c1=O (stereo not drawn)	-16.1%
CCOc1ccc(-c2nnc(-c3ccco3)o2)cc1	-1.22%
CCOC(=O)C1=C(C)NC(=O)NC1c1ccccc1 (stereo not drawn)	19%
COC(=O)c1c(NC(=O)C2CC2)sc(C(=O)Nc2cc(C)ccc2C)c1C	-75.5%
Cc1nn(CC#N)c(=O)n1N(C)c1ncc(C(F)(F)F)cc1Cl	2.11%
N#Cc1c(NC(=O)CSc2nc3ccccc3c(=O)n2Cc2ccco2)sc2c1CCCC2	-3.51%
Oc1ccc(/C=N/N(Cc2ccccc2)c2ccccc2)cc1	67.5% (active)
COC(=O)c1c(NC(=O)C(C)C)sc(C(=O)Nc2cc(C)ccc2C)c1C	62% (active)
NC(=O)C1CCN(Cc2nnnn2Cc2ccccc2)CC1	25.5%
Cc1ccccc1C(=O)Nc1ccccc1Sc1ccccc1	73.8% (active)
COc1ccc(N=Nc2ccc(O)c(P(=O)(c3ccccc3)c3ccccc3)c2)cc1	25.3%
NC(=O)CNC(=O)C1CCCN(c2ncccn2)C1 (stereo not drawn)	14.7%
COC(=O)CSc1nnc(-c2ccc3[nH]c(C)c(C)c3c2)o1	-58.2%

Reference: PubChem BioAssay AID940 (Emory University Molecular Libraries Screening Center, 2007)
